According to PubChem BioAssay (EPA / NIEHS):
Records with an inconclusive call do not appear. The source made the active and inactive calls. How the source made its calls, unless noted: active means hit-call score of the fitted dose curve at least 0.9, where 1 is the maximum; inactive means score below 0.9.

Experiments:
[1] = CCTE_Harrill_HTTr_Apoptosis_PRF_DMEM_6hr: (Pilot) CCTE's 6-hour Apoptosis Assessment for the High-Throughput Transcriptomics (HTTr) Platform, in MCF-7 cells cultured phenol red-free DMEM + 10% charcoal-stripped fetal bovine serum, Harrill Lab (AID 2283984)
In short: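 MCF-7 cells in phenol red-free DMEM + 10% charcoal-stripped FBS, eight-point dilution series, 6 h exposure. Caspase-3/7 activation imaged by high-content imaging with CellEvent Caspase 3/7 Green; bidirectional fit versus DMSO baseline.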

[2] = CCTE_Harrill_HTTr_Apoptosis_PRF_DMEM_24hr: (Pilot) CCTE's 24-hour Apoptosis Assessment for the High-Throughput Transcriptomics (HTTr) Platform, in MCF-7 cells cultured in phenol red-free DMEM + 10% charcoal-stripped fetal bovine serum, Harrill Lab (AID 2283986)
In short: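 MCF-7 cells in phenol red-free DMEM with 10% charcoal-stripped FBS, exposed 24 h across an eight-point dilution series. Caspase-3/7 activation imaged with CellEvent Green by high content imaging; bidirectional fitting against DMSO.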

[3] = target: Nucleoli Translocation, AR (gene 367) (UniProt P10275); assay: UPITT_HCI_U2OS_AR_TIF2_Nucleoli_Antagonist: University of Pittsburgh U2OS Androgen Receptor-Transcriptional Intermediary Factor 2 (AR-TIF2) Antagonism High Content Imaging Assay for Nucleoli Translocation (AID 2283997; active means hit-call score of the fitted dose curve at least 0.9, where 1 is the maximum)
In short: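 U2OS cells co-expressing red-fluorescent-tagged human AR and green-fluorescent-tagged TIF2, imaged by high-content microscopy for nucleolar red fluorescence. Antagonist mode against DHT; primary screen at 20 uM final (0.2% DMSO).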

[4] = target: Nucleoli Translocation, AR (gene 367) (UniProt P10275); assay: UPITT_HCI_U2OS_AR_TIF2_Nucleoli_Agonist: University of Pittsburgh U2OS Androgen Receptor-Transcriptional Intermediary Factor 2 (AR-TIF2) Agonism High Content Imaging Assay for Nucleoli Translocation (AID 2283998; active means hit-call score of the fitted dose curve at least 0.9, where 1 is the maximum)
In short: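 Readout is red (AR-RFP) fluorescence localized to nucleoli, measured by high-content imaging and analysed for increase relative to DMSO. Compound series spanned 0.195 to 50 uM final in 0.5% DMSO.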

[5] = target: Ratio of Nucleoli Translocation and Cytoplasm, AR (gene 367) (UniProt P10275); assay: UPITT_HCI_U2OS_AR_TIF2_Nucleoli_Cytoplasm_Ratio_Agonist: University of Pittsburgh U2OS Androgen Receptor-Transcriptional Intermediary Factor 2 (AR-TIF2) Agonism High Content Imaging Assay for Ratio of Nucleoli Translocation and Cytoplasm (AID 2284000; active means hit-call score of the fitted dose curve at least 0.9, where 1 is the maximum;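 further: hits raise the red nucleolar to cytoplasm ratio above vehicle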)
In short: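 U2OS cells expressing RFP-tagged human AR and GFP-tagged TIF2; high-content imaging ratio of nucleolar to cytoplasmic red fluorescence, fitted as gain of signal vs DMSO. Single point at 20 uM final (0.2% DMSO); concentration-response 0.195-50 uM final (0.5% DMSO).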

[6] = CCTE_Harrill_HTTr_Viability_MCF7: CCTE's 6-hour Cell Viability Assessment for the High-Throughput Transcriptomics (HTTr) Platform, in MCF-7 cells cultured in DMEM + 10% fetal bovine serum, Harrill Lab (AID 2284010)
In short: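 Viability measured through PI dye exclusion by high-content imaging at 6 h post-dosing.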

[7] = CCTE_Harrill_HTTr_Apoptosis_MCF7: CCTE's 6-hour Apoptosis Assessment for the High-Throughput Transcriptomics (HTTr) Platform, in MCF-7 cells cultured in DMEM + 10% fetal bovine serum, Harrill Lab (AID 2284011)
In short: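 MCF-7 (DMEM + 10% FBS), 384-well; 8-pt dilution series, 6 h chemical exposure; caspase-3/7 activation via CellEvent Caspase 3/7 Green, HCI; bidirectional fit vs DMSO.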

[8] = CCTE_Simmons_MITO_basal_resp_rate: CCTE's HepG2 Seahorse XF Respirometric Screening Assay at Basal Respiratory State, Simmons Lab (AID 2284001); conditions: actives raise or lower the signal
In short: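 HepG2 oxygen consumption on Seahorse XF96 after compound injection, 7 concentrations 125 nM–100 uM final, reads every 6 min over 72 min. Triplicate biological replicates; bidirectional fit vs DMSO; fenpyroximate and 2,4-dinitrophenol controls.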

[9] = CCTE_Simmons_MITO_max_resp_rate: CCTE's HepG2 Seahorse XF Respirometric Screening Assay at Maximal Respiratory State [uncoupled], Simmons Lab (AID 2284002); conditions: actives raise or lower the signal
In short: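 Read-out is oxygen consumption rate at maximal respiration, taken after FCCP uncoupling of compound-treated HepG2 cells. Seven final concentrations from 125 nM to 100 uM were tested, each in three biological replicates.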

[10] = CCTE_Simmons_MITO_inhib_resp_rate: CCTE's HepG2 Seahorse XF Respirometric Screening Assay at Inhibited Respiratory State [full ETC block], Simmons Lab (AID 2284006); conditions: actives raise or lower the signal
In short: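 Inhibited respiration was taken as HepG2 oxygen consumption after rotenone/antimycin A, which followed test-compound and FCCP injections. Chemicals were tested at seven final concentrations from 125 nM to 100 uM. Activity was fitted bidirectionally relative to DMSO.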

[11] = CCTE_Simmons_MITO_viability: CellTiter-Glo Viability Assessment for CCTE's HepG2 Seahorse XF Respirometric Screening Assay [post-hoc], Simmons Lab (AID 2284007; active means hit-call score of the fitted dose curve at least 0.9, where 1 is the maximum;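 on AC50: cells exposed to chemical for 90 min before the ATP read; actives lower ATP signal relative to DMSO baseline meaning reduced viability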)
In short: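 HepG2 cells; test chemical 7 conc. (125 nM–100 uM final) × 90 min; then luminescent ATP detection. DMSO vehicle. Positive control dichlone, 8 conc. from 10 nM to 100 uM final. Loss-of-signal endpoint.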

[12] = CCTE_Harrill_HTTr_CellCount_MCF7: CCTE's Cell Proliferation Assessment for the High-Throughput Transcriptomics (HTTr) Platform, Harrill Lab (AID 2284012; active means hit-call score of the fitted dose curve at least 0.9, where 1 is the maximum;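 further: count of Hoechst-stained nuclei per well by high-content imaging in MCF-7 cells; cells exposed to compound for six hours; intended direction is loss of nuclei count meaning fewer cells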)
In short: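 Nuclei counting (Hoechst, high content imaging) in MCF-7 after a 6 h treatment at eight concentrations. Activity fitted bidirectionally, DMSO as negative control.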

[13] = target: Ratio of Nucleoli Translocation and Cytoplasm, AR (gene 367) (UniProt P10275); assay: UPITT_HCI_U2OS_AR_TIF2_Nucleoli_Cytoplasm_Ratio_Antagonist: University of Pittsburgh U2OS Androgen Receptor-Transcriptional Intermediary Factor 2 (AR-TIF2) Antagonism High Content Imaging Assay for Ratio of Nucleoli Translocation and Cytoplasm (AID 2283999; active means hit-call score of the fitted dose curve at least 0.9, where 1 is the maximum;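 further: antagonists lower the DHT-driven ratio of nucleolar to cytoplasmic red signal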)
In short: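 High-content imaging quantifies the red nucleolar:cytoplasmic fluorescence ratio in U2OS cells with AR-RFP and TIF2-GFP. Final concentrations are 20 uM (screen) or 0.195–50 uM (dose response), analysed against DHT as baseline.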

[14] = CCTE_Shafer_MEA_acute_spike_number: CCTE's Neural Acute Assay for Total Number of Spikes, Shafer Lab (AID 2284008)
In short: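 Read-out is the total spike count over 40 min, expressed as percent change from each well's own pre-treatment baseline and fitted in the loss direction against DMSO. Rat cortical neurons were exposed at 0.03-40 uM on DIV 13 or 15.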

[15] = CCTE_Shafer_MEA_acute_firing_rate_mean: CCTE's Neural Acute Assay for Mean Firing Rate, Shafer Lab (AID 2284009);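 further: analyzed for loss of signal so actives lower firing rate relative to DMSO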
In short: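 Rat primary cortical neurons on 48-well MEA plates, dosed at 0.03-40 uM on DIV 13 or 15; 40 min spontaneous activity recorded at 37 C before and after compound. Spike rate per electrode averaged per well, expressed as percent change from baseline.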

[16] = CCTE_Shafer_MEA_acute_burst_number: CCTE's Neural Acute Assay for Single-Electrode Bursts, Shafer Lab (AID 2284013)
In short: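 Primary rat cortical neurons on 16-electrode MEA wells, treated on DIV 13 or 15 with compound at 0.03-40 uM. Single-electrode burst count from 40-min recordings at 37 C before and after exposure; percent change from baseline per well, DMSO negative control.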

[17] = CCTE_Shafer_MEA_acute_burst_duration_mean: CCTE's Neural Acute Assay for Mean Burst Duration, Shafer Lab (AID 2284014);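 further: hits are decreases in mean burst duration relative to DMSO controls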
In short: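 Rat primary cortical neurons on 48-well MEA, treated at DIV 13 or 15 with 0.03-40 uM in at least 3 wells. Value is percent change in mean burst duration, comparing 40 min recordings at 37 C before and during exposure.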

[18] = CCTE_Shafer_MEA_acute_interburst_interval_mean: CCTE's Neural Acute Assay for Mean Interburst Interval, Shafer Lab (AID 2284016);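 further: percent change of mean interburst interval versus each well's own pre-dose baseline; curves fitted for decrease in interburst interval relative to DMSO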
In short: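 Percent change in mean single-electrode interburst interval was calculated per well from 40 min recordings before and after compound (0.03-40 uM). Recordings were made at 37 C on rat cortical cultures at DIV 13 or 15, with spikes detected at 8x rms threshold.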

[19] = CCTE_Shafer_MEA_acute_burst_percentage_std: CCTE's Neural Acute Assay for Standard Deviation of Burst Percentage, Shafer Lab (AID 2284018);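 further: fitted in the negative direction so actives lower burst percentage SD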
In short: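 Rat primary cortical neurons on 48-well MEAs, DIV 13 or 15, 37 C. 40-min baseline then 40-min recording with compound (0.03-40 uM); well-level SD of per-electrode burst spike percentage, expressed as percent change from baseline.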

Measured: AC50

Nucleoli Translocation, AR (gene 367), sequence (P10275 whole entry, looked up): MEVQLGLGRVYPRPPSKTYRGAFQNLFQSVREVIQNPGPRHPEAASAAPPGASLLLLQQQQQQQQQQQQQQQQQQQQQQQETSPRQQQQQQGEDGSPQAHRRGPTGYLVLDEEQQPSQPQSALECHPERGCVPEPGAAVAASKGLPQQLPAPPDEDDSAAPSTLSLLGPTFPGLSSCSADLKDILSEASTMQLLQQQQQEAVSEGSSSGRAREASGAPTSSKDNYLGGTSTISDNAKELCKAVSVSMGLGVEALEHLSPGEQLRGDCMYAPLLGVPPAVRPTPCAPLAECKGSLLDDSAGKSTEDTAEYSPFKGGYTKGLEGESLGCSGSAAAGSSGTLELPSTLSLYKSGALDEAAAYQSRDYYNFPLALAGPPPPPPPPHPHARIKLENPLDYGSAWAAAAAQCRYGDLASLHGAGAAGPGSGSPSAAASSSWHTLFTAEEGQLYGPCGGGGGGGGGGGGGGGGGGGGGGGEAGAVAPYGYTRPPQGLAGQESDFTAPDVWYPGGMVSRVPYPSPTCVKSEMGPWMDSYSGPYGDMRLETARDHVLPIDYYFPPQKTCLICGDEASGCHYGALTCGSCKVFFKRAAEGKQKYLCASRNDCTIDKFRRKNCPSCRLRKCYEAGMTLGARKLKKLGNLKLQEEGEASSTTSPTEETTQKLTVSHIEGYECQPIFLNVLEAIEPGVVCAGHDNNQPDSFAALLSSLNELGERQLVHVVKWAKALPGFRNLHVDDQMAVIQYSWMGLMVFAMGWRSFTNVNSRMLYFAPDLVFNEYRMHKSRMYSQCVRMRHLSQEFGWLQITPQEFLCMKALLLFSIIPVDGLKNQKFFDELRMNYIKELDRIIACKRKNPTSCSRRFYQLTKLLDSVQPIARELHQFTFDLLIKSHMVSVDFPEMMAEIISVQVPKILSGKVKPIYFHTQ
Ratio of Nucleoli Translocation and Cytoplasm, AR (gene 367), sequence (P10275 whole entry, looked up): as above

C[C@]12CC[C@@H]3c4ccc(O)cc4C[C@@H](CCCCCCCCCS(=O)CCCC(F)(F)C(F)(F)F)[C@H]3[C@@H]1CC[C@@H]2O (some centres undefined)
inactive: [1] | [2] | [3] | [4] | [5] | [6] | [7]

CCCCC(CC)COC(=O)c1ccccc1C(=O)O (centres undefined)
active: [8] 3.97 µM
inactive: [9] | [10] | [11] | [6] | [7]

O=C(O)C1(C(=O)Nc2ccc(Cl)cc2Cl)CC1
active: [9] 37.8 µM | [11] 29.3 µM
inactive: [3] | [4] | [5] | [8] | [10] | [6] | [7] | [12]

CCOC(=O)C(C)Oc1ccc(Oc2nc3ccc(Cl)cc3o2)cc1 (centres undefined)
inactive: [3] | [13] | [6] | [7]

O=C(c1ccc(O)cc1O)c1ccc(O)cc1O
active: [3] 10.1 µM | [13] 2.35 µM | [8] 34.6 µM
inactive: [4] | [5] | [9] | [10] | [11] | [14] | [15] | [6] | [7] | [16] | [17] | [18] | [19]

CSC(=O)c1cccc2nnsc12
active: [3] 50 µM
inactive: [4] | [13] | [5] | [14] | [15] | [6] | [7] | [16] | [17] | [18] | [19]

CCN(CC)C(=O)c1cccc(C)c1
inactive: [6] | [7] | [12]

C#C[C@]1(O)CC[C@H]2[C@@H]3CCC4=CC(=O)CC[C@@H]4[C@H]3CC[C@@]21CC
inactive: [6] | [7] | [12]

CCNc1nc(N)nc(Cl)n1
inactive: [14] | [15] | [6] | [7] | [16] | [17] | [18] | [19]

CCN(Cc1c(F)cccc1Cl)c1c([N+](=O)[O-])cc(C(F)(F)F)cc1[N+](=O)[O-]
inactive: [6] | [7]

O=C(O)c1ccccc1
inactive: [14] | [15] | [6] | [7] | [12] | [16] | [17] | [18] | [19]

CCCCOC(=O)C(C)Oc1ccc(Oc2ccc(C(F)(F)F)cn2)cc1 (centres undefined)
inactive: [8] | [9] | [10] | [11] | [6] | [7]

CCCN(CCC)c1c([N+](=O)[O-])cc(C(F)(F)F)c(N)c1[N+](=O)[O-]
active: [6] 68.1 µM | [19] 31.1 µM
inactive: [14] | [15] | [7] | [12] | [16] | [17] | [18]

COCCO
inactive: [6] | [7]

CCOC(=O)C(C)Oc1ccc(Oc2cnc3cc(Cl)ccc3n2)cc1 (centres undefined)
inactive: [6] | [7]
